PubChem BioAssay AID1159580 (chemical genetic matrix, 2015)
“And” between values parts separate entries of the source, which are not always exact repeats. Equal entries are not always repeated. Hit rate of the full screen: of about 5,500 compounds, about 2,000 (36%) were called active. Another 18% or so got no clear call; they are omitted. Cut-off read from the data, not from the text of the source: active = normalized growth mostly below about 0.91 (no sharp cut-off); inconclusive = no clear call, values can overlap the other calls; inactive = mostly above about 0.92. Some of the results follow.

Assay: chemical genetic growth profiling, strain panel (AID 1159580);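 note: tested at 20 µM; growth read once vehicle control cultures reached saturation at 30 °C; 1 = growth at the plate median or of vehicle wells; lower values mean less growth of the strain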
Conditions: S. cerevisiae deletion strains, growth OD

Measured: normalized growth

NC(=O)c1cnccn1
inactive: locus YAL013W, strain DEP1, stronger effect = lower value 1.01 and 1.02 | locus YAL021C, strain ccr4, stronger effect = lower value 0.992 | locus YAL026C, strain drs2, stronger effect = lower value 1.01 | locus YAL030W, strain snc1, stronger effect = lower value 0.996 | locus YAL040C, strain CLN3, stronger effect = lower value 1 | locus YBL061C, strain skt5, stronger effect = lower value 0.988 | locus YBR009C, strain hhf1, stronger effect = lower value 1.01 | locus YBR021W, strain FUR4, stronger effect = lower value 1.02 | locus YBR023C, strain chs3, stronger effect = lower value 1.01 | locus YBR171W, strain sec66, stronger effect = lower value 0.968 | locus YBR229C, strain ROT2, stronger effect = lower value 1 | locus YBR231C, strain swc5, stronger effect = lower value 0.984 | locus YBR279W, strain paf1, stronger effect = lower value 1 | locus YCL011C, strain gbp2, stronger effect = lower value 1 | locus YCL016C, strain dcc1, stronger effect = lower value 1.01 | locus YCL029C, strain bik1, stronger effect = lower value 1 | locus YCL061C, strain MRC1 (second series), stronger effect = lower value 1.01 | locus YCL069W, strain vba3, stronger effect = lower value 1 | locus YCR088W, strain abp1, stronger effect = lower value 0.981 | locus YDL005C, strain med2, stronger effect = lower value 0.974 | locus YDL035C, strain GPR1, stronger effect = lower value 1.01 | locus YDL040C, strain nat1, stronger effect = lower value 0.984 | locus YDL074C, strain BRE1, stronger effect = lower value 1 | locus YDL101C, strain DUN1, stronger effect = lower value 1.01 | locus YDL134C, strain PPH21, stronger effect = lower value 1.01 | locus YDL185W, strain tfp1, stronger effect = lower value 1.02 | locus YDL192W, strain arf1, stronger effect = lower value 1.01 | locus YDR001C, strain nth1, stronger effect = lower value 0.996 | locus YDR069C, strain doa4, stronger effect = lower value 0.982 | locus YDR101C, strain arx1, stronger effect = lower value 1 | locus YDR137W, strain rgp1, stronger effect = lower value 0.98 | locus YDR150W, strain NUM1, stronger effect = lower value 0.993 and 1 | locus YDR159W, strain sac3, stronger effect = lower value 1 | locus YDR162C, strain NBP2, stronger effect = lower value 1.01 | locus YDR195W, strain ref2 0.905 | locus YDR297W, strain sur2, stronger effect = lower value 0.994 | locus YDR318W, strain mcm21, stronger effect = lower value 1.02 | locus YDR334W, strain swr1, stronger effect = lower value 0.98 | locus YDR335W, strain msn5, stronger effect = lower value 0.99 | locus YDR363W, strain ESC2, stronger effect = lower value 0.964 | locus YDR388W, stronger effect = lower value 1.01 | locus YDR392W, strain spt3, stronger effect = lower value 1.05 | locus YDR502C, strain sam2, stronger effect = lower value 1.01 | locus YEL003W, strain gim4, stronger effect = lower value 0.992 | locus YEL037C, strain rad23, stronger effect = lower value 0.995 | locus YEL061C, strain CIN8 (second series), stronger effect = lower value 0.994 | locus YEL061C, strain CIN8, stronger effect = lower value 1 | locus YER002W, strain NOP16, stronger effect = lower value 1.01 | locus YER015W, strain faa2, stronger effect = lower value 0.995 | locus YER016W, strain bim1, stronger effect = lower value 1 | locus YER110C, stronger effect = lower value 0.995 | locus YER111C, strain swi4, stronger effect = lower value 0.993 | locus YER155C, strain BEM2 (second series), stronger effect = lower value 0.955 | locus YER155C, strain BEM2, stronger effect = lower value 1.01 | locus YER167W, strain BCK2, stronger effect = lower value 1.01 | locus YFR010W, strain ubp6, stronger effect = lower value 0.979 | locus YGL078C, strain dbp3, stronger effect = lower value 0.993 | locus YGL086W, strain mad1, stronger effect = lower value 1.02 | locus YGL167C, strain pmr1, stronger effect = lower value 0.987 | locus YGL173C, strain kem1, stronger effect = lower value 0.983 | locus YGL227W, strain vid30, stronger effect = lower value 0.991 | locus YGL240W, strain doc1, stronger effect = lower value 0.959 | locus YGL248W, strain PDE1, stronger effect = lower value 1 | locus YGL253W, strain hxk2, stronger effect = lower value 1.02 | locus YGR135W, strain pre9, stronger effect = lower value 0.996 | locus YGR229C, strain SMI1, stronger effect = lower value 1.03 and 1.02 | locus YGR252W, strain gcn5, stronger effect = lower value 0.988 | locus YHR013C, strain ard1, stronger effect = lower value 0.966 | locus YHR027C, strain rpn1, stronger effect = lower value 0.995 | locus YHR030C, strain SLT2, stronger effect = lower value 1 and 1.07 | locus YHR079C, strain IRE1 (second series), stronger effect = lower value 1.01 | locus YHR079C, strain IRE1, stronger effect = lower value 1.03 | locus YHR094C, strain hxt1, stronger effect = lower value 0.999 | locus YHR129C, strain ARP1, stronger effect = lower value 0.996 | locus YHR142W, strain chs7, stronger effect = lower value 0.992 | locus YHR200W, strain rpn10, stronger effect = lower value 1 | locus YIL066C, strain RNR3, stronger effect = lower value 1.01 | locus YIL073C, strain SPO22, stronger effect = lower value 1.06 | locus YIL125W, strain kgd1, stronger effect = lower value 0.999 | locus YIR030C, strain dcg1, stronger effect = lower value 1 | locus YJL092W, strain hpr5, stronger effect = lower value 0.974 | locus YJL095W, strain BCK1 (second series), stronger effect = lower value 0.995 | locus YJL095W, strain BCK1, stronger effect = lower value 0.997 and 1.06 | locus YJL115W, strain asf1, stronger effect = lower value 0.995 | locus YJL129C, strain trk1, stronger effect = lower value 0.981 | locus YJL134W, strain LCB3, stronger effect = lower value 1.01 | locus YJL154C, strain vps35, stronger effect = lower value 0.991 | locus YJL164C, strain tpk1, stronger effect = lower value 1.01 | locus YJL166W, strain qcr8, stronger effect = lower value 0.969 | locus YJL168C, strain set2, stronger effect = lower value 1.01 | locus YJL187C, strain SWE1 (second series), stronger effect = lower value 1.01 | locus YJR043C, strain POL32, stronger effect = lower value 1 | locus YJR066W, strain TOR1, stronger effect = lower value 1
